Measured values reported in PubChem BioAssay AID1347041 (National Center for Advancing Translational Sciences (NCATS), 2019).
The campaign covered roughly 480,000 compounds. About 740 (0.15%) were called active. Cut-off read from the data, not from the text of the source: active = activity change below about -30%; inconclusive = mostly about -25% to -30%; inactive = weaker than that. Many of the other results were omitted from the sample, so actives are more common in it than they were.

Molecular target: L-lactate dehydrogenase A chain (Homo sapiens) (UniProt P00338)
Assay: qHTS assay for inhibitors of human lactate dehydrogenase;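 note: values are at about 110 or 230 µM; plate controls were DMSO wells for no effect and wells without enzyme for full effect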
Details: purified LDHA, NADH/diaphorase-resazurin fluorescence; hits give low values
From the text: LDH is a key glycolytic enzyme that catalyzes the final step in the glycolytic pathway, reducing pyruvate to lactate and regenerating NAD+ equivalents necessary for continued glycolysis. LDHA has been linked to the carcinogenesis and malignancy in numerous forms of cancers and many other diseases. Consequently, both pharma and academia have invested in significant research efforts to identify small molecule therapeutics. Such attempts have been stalled or abandoned due to limited success in discovering potent and drug-like inhibitors that can be utilized to validate LDHA in vivo as a drug target, a necessary step toward advancing such a molecule towards the clinic Towards this goal we designed and performed a quantitative high-throughput screening (qHTS) campaign to discover novel compounds that are potent inhibitors of LDHA enzyme activity and cancer cell line growth.
The assay was optimized to 1536-well plates. Briefly, 3 µL of human lactate dehydrogenase 5 (#A38558H, Meridian Life Science, Inc., Memphis, TN) in LDH assay buffer (200 mM Tris HCl pH 7.4, 100 microM EDTA and 0.01% Tween-20) was added to a black solid bottom 1536-well assay plate (Greiner Bio-One) using a BioRAPTR FRD dispenser (Beckman Coulter, Brea, CA). A 1536-well pintool dispenser outfitted with 20 nL pins (Wako Automation, San Diego, CA) was used to transfer 23 nL of DMSO-solubilized compound (both library and vehicle controls) to each 1536-well assay plate. Following compound transfer, 1 µL of substrate solution containing NADH and sodium pyruvate (Sigma-Aldrich, St. Louis, MO) in LDH assay buffer was dispensed via BioRAPTR FRD to initiate the reaction. Final concentrations in the 4 microL reaction volume were 2 nM LDHA enzyme, 0.06 mM NADH and 0.2 mM sodium pyruvate. Following a 5 minute incubation period at room temperature, 1 µL of detection reagent (C. kluyveri diaphorase (Sigma-Aldrich) and resazurin sodium salt (Sigma-Aldrich) in LDH assay buffer) was added to a total volume of 5 µL. Final concentrations of detection reagents were 0.133 mg/mL diaphorase and 37 µM resazurin. Plates were immediately transferred to a ViewLux microplate imager (PerkinElmer, Waltham, MA), and any resulting resorufin fluorescence was measured (ex540, em590 nm) at 0 and 20 minutes. Fluorescence was normalized using enzyme-free and DMSO-treated control wells on each plate.

Question: How did the activity change turn out when `Cc1[nH]nc2c1C(c1ccc(C(=O)O)cc1)SCC(=O)N2` (stereo not given) was run?
Answer: 4.1% (inactive)

Question: With `Cc1nc(CN2CCNCC2)cs1` as the compound, how does the activity change read?
Answer: 0.726% (inactive)

Question: Which activity change does the source give for `O=C(COc1ccc2c(=O)c(-c3ccccc3)coc2c1)N1CCN(CCO)CC1` here?
Answer: 3.12% (inactive)

Question: For `COc1ccccc1N=C1SCCCN1C`, which activity change is on record?
Answer: -34.1% (active)

Question: With `COC(=O)C(O)(c1ccc(N(C)C(=O)O/N=C(/C)Cl)cc1)C(F)(F)F` (stereo not given) as the compound, how does the activity change read?
Answer: 1.08% (inactive)

Question: Which activity change does the source give for `Cc1ccc(C2(O)CC(C)N(C)CC2C)c(C)c1` (stereo not given) here?
Answer: 1.58% (inactive)

Question: With `C=CCN1C(=O)NC(=O)/C(=C/c2ccc(OCC(=O)Nc3ccc(C)cc3)cc2)C1=O` as the compound, how does the activity change read?
Answer: -1.94% (inactive)

Question: For `O=C(O)COc1ccccc1/C=C1\C(=O)NC(=O)N(CCC2=CCCCC2)C1=O`, which activity change is on record?
Answer: -34.5% (active)

Question: Which activity change does the source give for `ClCc1cccnc1` here?
Answer: -7.12% (inactive)

Question: For `CCN1CCN(C(=O)COc2ccc3c(=O)c(Oc4ccccc4)c(C)oc3c2)CC1`, which activity change is on record?
Answer: -13.1% (inactive)

Question: Which activity change does the source give for `CCOC(=O)C1=C(N)OC(C)=C(C(=O)OC(C)C)C12C(=O)Nc1ccc(Br)cc12` (stereo not given) here?
Answer: 12.9% (inactive)

Question: `COc1cc(-c2c(C#N)c(N)nc3c2c(=O)nc2sccn23)ccc1OCc1ccccc1C` was tested. Which activity change did it give?
Answer: 6.76% (inactive)

Question: With `N/C(=N\N=C\c1ccco1)N[N+](=O)[O-]` as the compound, how does the activity change read?
Answer: 6.01% (inactive)

Question: `C[N+]12CN3CN(CN(C3)C1)C2` was tested. Which activity change did it give?
Answer: -52.1% (active)

Question: How did the activity change turn out when `Cc1c(-c2ccc(Br)cc2)c(=O)oc2ccc(OC(=O)N(C)C)cc12` was run?
Answer: 8.34% (inactive)
